APE1 inh: inhibitors of human APE1 endonuclease; P27695; recombinant APE1, TAMRA/BHQ-2 abasic DNA cleavage fluorescence; Potency, µM (series often up to 65.8 µM), for inactives: top-dose activity change, negative = inhibition, actives largely listed as inhibitors; hit rate 0.35% among 350,000; AID 2517;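 further: potency means the concentration at half of the fitted maximal effect; plate controls were vehicle for no effect and reference inhibitor for full effect; nearly all actives have a fitted effect of over 55% in size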
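Step 1: APE1 (0.75 nM) with compound, 15 min RT. Step 2: add 50 nM fluorophore/quencher THF duplex. Step 3: three fluorescence reads 60 s apart (525/598 nm); read 3 minus read 1 = reaction progress.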
RECQ1 helicase: inhibitors of human RECQ1 DNA helicase | P46063 | hit rate 0.54% among 240,000 | Potency, µM (highest dose often 57.3 µM), without a hit: top-dose activity, negative = inhibition, most hits filed as inhibitors | RECQ1 DNA unwinding, red fluorescence kinetic read;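 further: potency means the concentration at half of the fitted maximal effect; plate controls were vehicle for no effect and no enzyme for full effect; nearly all actives have a fitted effect of over 30% in size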
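RECQ1T1 50 nM; forked duplex (20 bp + 30-nt ss tails) 200 nM, ATP 2 mM final; pH 8.0, 2 mM MgCl2, 2.5 ug/ml poly(dI-dC); 15 min compound preincubation; discontinuous kinetic read over 2 h at RT.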
WRN inhibitor: blocks human WRN helicase; WRN helicase unwinding, fluorescent forked duplex, kinetic; Potency, µM (highest dose often 114 µM), without a hit: at the highest dose activity change, negative = inhibition, hits mostly inhibitors; hit rate 0.46% among 360,000; Q14191; further: potency means the concentration at half of the fitted maximal effect; nearly all actives have a fitted effect of over 55% in size
Target sequence (Q14191 whole entry, looked up): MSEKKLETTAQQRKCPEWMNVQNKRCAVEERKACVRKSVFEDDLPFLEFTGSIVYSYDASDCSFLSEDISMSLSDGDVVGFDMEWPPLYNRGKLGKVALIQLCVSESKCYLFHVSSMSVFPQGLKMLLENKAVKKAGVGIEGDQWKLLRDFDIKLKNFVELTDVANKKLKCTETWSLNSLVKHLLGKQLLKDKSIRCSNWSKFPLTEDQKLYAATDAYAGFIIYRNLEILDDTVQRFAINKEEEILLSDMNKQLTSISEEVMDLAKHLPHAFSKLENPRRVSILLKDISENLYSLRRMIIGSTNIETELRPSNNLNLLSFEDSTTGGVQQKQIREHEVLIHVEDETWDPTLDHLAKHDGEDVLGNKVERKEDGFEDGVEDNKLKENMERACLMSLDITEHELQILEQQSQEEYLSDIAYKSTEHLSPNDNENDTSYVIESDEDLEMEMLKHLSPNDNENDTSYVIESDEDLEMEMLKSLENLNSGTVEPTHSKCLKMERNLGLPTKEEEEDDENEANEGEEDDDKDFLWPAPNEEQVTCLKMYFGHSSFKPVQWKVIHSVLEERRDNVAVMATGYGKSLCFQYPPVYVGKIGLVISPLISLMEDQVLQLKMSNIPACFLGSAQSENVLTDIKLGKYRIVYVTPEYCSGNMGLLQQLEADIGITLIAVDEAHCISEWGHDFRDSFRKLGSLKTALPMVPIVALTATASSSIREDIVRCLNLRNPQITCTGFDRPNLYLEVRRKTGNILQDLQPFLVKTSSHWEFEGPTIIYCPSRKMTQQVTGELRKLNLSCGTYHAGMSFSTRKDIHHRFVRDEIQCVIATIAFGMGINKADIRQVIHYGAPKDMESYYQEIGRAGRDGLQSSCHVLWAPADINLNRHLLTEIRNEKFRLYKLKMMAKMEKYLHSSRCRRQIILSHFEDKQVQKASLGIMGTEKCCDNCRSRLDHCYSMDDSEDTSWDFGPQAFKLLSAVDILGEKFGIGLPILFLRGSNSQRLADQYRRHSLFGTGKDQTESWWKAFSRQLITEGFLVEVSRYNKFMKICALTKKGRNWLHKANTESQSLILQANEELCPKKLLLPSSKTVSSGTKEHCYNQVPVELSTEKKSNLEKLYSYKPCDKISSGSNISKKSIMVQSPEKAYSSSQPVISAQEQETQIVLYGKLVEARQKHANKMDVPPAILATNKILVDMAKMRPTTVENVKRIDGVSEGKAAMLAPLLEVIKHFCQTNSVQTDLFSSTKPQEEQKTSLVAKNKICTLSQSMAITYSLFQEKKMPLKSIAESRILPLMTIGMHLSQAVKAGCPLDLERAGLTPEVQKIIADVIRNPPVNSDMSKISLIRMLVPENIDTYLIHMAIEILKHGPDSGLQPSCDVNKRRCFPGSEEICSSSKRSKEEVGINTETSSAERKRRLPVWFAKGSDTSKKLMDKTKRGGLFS
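Fluorescence dequenching readout, ex 525 nm/em 598 nm, kinetic mode: forked duplex DNA (100 nM final) with adjacent fluorophore and quencher unwound by WRN (20 nM final) with 2 mM ATP. Compound preincubation 15 min, room temperature.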
BLM inh: blocks DNA unwinding by human BLM helicase. hit rate 0.2% among 350,000. P54132. recombinant BLM DNA unwinding, fluorescence dequenching. AID 2528. Potency, µM (titrated, usually from 56.1 µM), inactives show at the top dose activity change, negative = inhibition, actives largely listed as inhibitors;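 further: potency means the concentration at half of the fitted maximal effect; plate controls were vehicle for no effect and no enzyme for full effect; nearly all actives have a fitted effect of over 35% in size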
FEN1 inh: inhibitors of human flap endonuclease 1; AID 588795; hit rate 0.35% among 390,000; Recombinant FEN1 flap cleavage, fluorescence, 15 min; P39748; Potency, µM (top dose mostly 114 µM), for the others: top-dose activity change, negative = inhibition, hits mostly inhibitors; further: potency means the concentration at half of the fitted maximal effect; nearly all actives have a fitted effect of over 65% in size
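Read-out was taken twice, immediately and after 15 min, following addition of 50 nM substrate to 10 nM FEN1 that had sat with test compound for 15 min at room temperature. Curves came from a four-parameter Hill model.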
PI5P4K alpha inh: blocks human PI5P4K alpha kinase activity; PI5P4Kalpha enzyme, ADP-Glo luminescence, 60 min; hits give low values; P48426; hit rate 1.2% among 330,000; max response, %; active means max response of -50% or lower; inconclusive means between -30% and -50%; inactive means -30% or higher; further: value at the top dose of about 77 µM
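Enzyme plus substrate dispensed, test compounds pinned in, then ATP (5 microM final) added. After 60 min at RT, ADP-Glo reagent 1 for 45 min and reagent 2 for 30 min preceded luminescence imaging.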
ADP-Glo interf: counter-screen for PI5P4K inhibitors: ADP-Glo detection interference, no enzyme; shares compounds with PI5P4K alpha inh; ADP-Glo detection counter-screen, luciferase luminescence, no enzyme; Potency, µM (highest dose often 76.9 µM), for inactives: top-dose activity change, negative = inhibition, hits mostly inhibitors; 1,100 tested, under 10 active
Starred values were filed as active, the others as inactive; i = inactive; ? = inconclusive; · = no result given; [ ] = dose if it differs, or a comment. Rows were chosen to be rich in hits. Some 1.5% of all compounds tested hit in one or more screens of this group. Unless noted, the call rests on the fitted dose curve; in most records, active means well fitted curve in the direction sought with a large enough effect; inconclusive means small, poorly fitted or top-dose-only effect, or another doubt; inactive means no such curve, though single readings can be large; an effect the other way counts as inactive or inconclusive. Unless noted, on the % scale 0 is the no-effect control and ±100 the full control effect.

SMILES	APE1 inh	RECQ1 helicase	WRN inhibitor	BLM inh	FEN1 inh	PI5P4K alpha inh	ADP-Glo interf
O=S(=O)(Nc1nc(-c2ccccc2)cs1)c1cc(Cl)ccc1Cl	14%	·	-26%	-16%	-3%	-51*	-2%
O=C(Nc1nnc(COc2ccc(Cl)cc2)s1)c1cccs1	-1%	-15%	-31%	0%	13%	-57*	0%
COc1ccccc1Cc1c(-c2ccco2)nc2cc(C)c(Br)c(C)n12	·	·	-21%	·	·	-64*	-1%
COc1ccc(N(C(=O)C2CSC(=O)C2)C(C(=O)NC(C)(C)C)c2ccncc2)cc1 (configuration not stated)	-1%	i	0%	-3%	16%	-78*	2%
COc1ccc(Nc2c(-c3ccc(C)o3)nc3ccc(Cl)cn23)cc1	·	·	·	-2%	3%	·	·
COc1ccc([C@H]2OCC3C2CO[C@@H]3c2ccc(OC)c(OC)c2)cc1OC (some centres not stated)	-8%	-12%	·	3%	·	·	·
N#C/C(=C\c1ccc(-c2ccc(Br)cc2)o1)C(=O)Nc1ccccc1O	·	·	·	-4%	-31%	·	·
COc1ccc(S(=O)(=O)Nc2ccc3c(c2)CCC3)cc1	11%	-4%	?	0%	-12%	-67*	-4%
COC(=O)c1sc(N2C(=O)C(O)=C(C(=O)c3ccc(C)o3)C2c2ccco2)nc1C (configuration not stated)	10%	·	?	-11%	-12%	-18	·
COc1ccc(CNC(=O)Cn2c(=O)c3cccn3c3cccnc32)cc1	·	·	·	8%	6%	·	·
CC(C)c1ccc(NC(=O)CSc2nc(=O)n(Cc3ccccn3)c3c2CCC3)cc1	·	·	·	1%	7%	·	·
Cc1cc(NC(=O)c2sc(Nc3cccc(C(F)(F)F)c3)nc2N)no1	12%	-1%	-12%	-5%	-11%	-67*	2%
Cc1ccc(-c2csc(NC(=O)Cc3ccc(F)cc3)n2)o1	-4%	-3%	-33%	-9%	-22%	-56*	4%
CC(C)(C)C(=O)Nc1nc2nc(-c3ccccc3)cc(=O)n2[nH]1	·	·	·	0%	-12%	·	·
Cc1cc(C)cc(NC(=O)Cn2nnc(C(=O)NCc3ccc(F)cc3)c2N)c1	-1%	·	-13%	-5%	?	-56*	-3%
CN(CC(=O)Nc1cccc(F)c1)C(=O)c1cccc(-n2cccc2)c1	3.4µM*	·	32µM*	·	-14%	-82*	4%
CCCCn1c(N)c(N(CC(C)C)C(=O)c2cc(-c3ccco3)nc3ccccc23)c(=O)[nH]c1=O	5%	·	-25%	·	9%	-59*	3%
O=C(O[C@H]1CN2CCC1CC2)N1CCc2ccccc2[C@@H]1c1ccccc1	·	·	·	4%	·	·	·
COc1ccc(OC)c(NC(=O)CN(Cc2ccc(F)cc2)C2CCCCC2)c1	2%	·	-9%	-11%	4%	-58*	-3%
O=C(Nc1cccc(S(=O)(=O)N2CCOCC2)c1)c1c2c(nc3ccccc13)CCC2	?	?	-15%[57.1 µM]	-18%	-5%	-64*	-2%
CCOC(=O)C(C)Sc1ccc2nnc(-c3ccc(OCC)cc3)n2n1 (configuration not stated)	·	·	·	·	-11%	·	·
COc1ccc(N2CCN(C(=O)c3nc(-c4ccc(Cl)cc4)n4c3CCCCC4)CC2)cc1	·	·	·	-5%	6%	·	·
Cc1cc(C)cc(NC(=O)CCCn2c3ccccc3c(=O)c3ccccc32)c1	·	·	·	-6%	4%	·	·
COc1ccc(-c2nc(SCCOc3cc(C)ccc3C(C)C)n3[nH]c(=O)cc3n2)cc1	·	·	·	-3%	-12%	·	·
COc1cccc(C2CC(=O)N3CN(c4cccc(Cl)c4C)CSC3=C2C#N)c1OC (configuration not stated)	-2%	-3%	-3%	-4%	-25%	-93*	-14%

Screens as filed in PubChem BioAssay.
